Assay outcomes: PubChem BioAssay, National Center for Advancing Translational Sciences (NCATS)
Most compounds without a hit are left out; they make up all but 2.4% or so of the library.
Rango release inh: qHTS Assay for Inhibitors of RanGTP induced Rango (Ran-regulated importin-beta cargo) - Importin beta complex dissociation; Biochemical FRET Rango-importin beta, RanGTP-induced dissociation; 340,000 tested, 0.071% active; Snurportin-1 (Homo sapiens) + GTP-binding nuclear protein Ran (Homo sapiens) + Importin …; AID 540253, 2011; Potency, µM (titrated, usually from 46.1 µM), for inactives: at the highest dose activity change, negative = inhibition; calls by dose curve; also: % of control where 0% means no effect; nearly all actives have a fitted effect of over 45% in size
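Rango (0.1 uM)–importin beta (0.25 uM) complex; RanGTP-RCC1 trigger; 45 min RT; CFP/YFP FRET read.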
Rango complex inh: qHTS Assay for Inhibitors of Rango (Ran-regulated importin-beta cargo) - Importin beta complex formation; AID 540263, 2011; Rango CFP/YFP FRET sensor + importin beta, 45 min; Potency, µM (doses to about 92.2 µM), without a hit: at the top dose inhibition of complex formation; 340,000 tested, 0.031% active; Importin subunit beta-1 (Homo sapiens), Q14974; calls by dose curve;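 also: 0% = DMSO wells and 100% = buffer wells lacking importin beta; nearly all actives have a fitted effect of over 15% in size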
Target sequence (Q14974 whole entry, looked up): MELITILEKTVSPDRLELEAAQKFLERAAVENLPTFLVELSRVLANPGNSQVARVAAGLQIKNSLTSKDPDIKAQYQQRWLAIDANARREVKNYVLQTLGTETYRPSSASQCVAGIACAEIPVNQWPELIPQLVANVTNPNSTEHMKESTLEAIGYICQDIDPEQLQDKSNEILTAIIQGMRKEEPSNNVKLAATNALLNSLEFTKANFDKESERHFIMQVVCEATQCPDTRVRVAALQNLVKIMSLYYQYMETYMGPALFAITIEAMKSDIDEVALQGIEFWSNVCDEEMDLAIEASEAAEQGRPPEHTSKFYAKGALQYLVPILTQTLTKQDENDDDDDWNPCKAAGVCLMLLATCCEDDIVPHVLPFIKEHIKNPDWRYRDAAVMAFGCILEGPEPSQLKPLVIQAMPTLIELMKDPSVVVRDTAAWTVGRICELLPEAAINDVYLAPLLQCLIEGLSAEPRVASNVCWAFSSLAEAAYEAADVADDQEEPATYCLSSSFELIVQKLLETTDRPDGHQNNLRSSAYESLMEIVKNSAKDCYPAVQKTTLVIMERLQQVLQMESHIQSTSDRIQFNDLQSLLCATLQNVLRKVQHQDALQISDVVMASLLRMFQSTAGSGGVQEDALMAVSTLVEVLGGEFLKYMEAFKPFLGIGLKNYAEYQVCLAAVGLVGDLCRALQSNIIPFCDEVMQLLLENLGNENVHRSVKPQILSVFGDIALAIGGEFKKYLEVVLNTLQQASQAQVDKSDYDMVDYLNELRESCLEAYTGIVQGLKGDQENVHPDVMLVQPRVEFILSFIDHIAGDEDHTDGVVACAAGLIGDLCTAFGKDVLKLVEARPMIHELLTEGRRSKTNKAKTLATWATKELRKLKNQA
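FRET biosensor (snurportin 1 IBB flanked by EYFP and cerulean), 50 nM, with compound 5 min, then 0.125 microM importin beta in PBS, 1 mM DTT, 0.02% Tween-20, 0.1% BSA. CFP/YFP ratio read after 45 min at room temperature; pre-read flags interference.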
Tb PFK inh: qHTS Assay to Find Inhibitors of T. brucei phosphofructokinase | T. brucei PFK, ADP-Glo luminescence | Potency, µM (titrated, usually from 57.5 µM), for inactives: at the top dose activity, negative = inhibition, most hits filed as inhibitors | 330,000 tested, 0.17% active | ATP-dependent 6-phosphofructokinase (Trypanosoma brucei brucei), O15648 | AID 485367, 2010;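 also: 0% = uninhibited 1x PFK enzyme wells and -100% = no-enzyme wells; nearly all actives have a fitted effect of over 60% in size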
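PFK 1.25 nM, F6P 0.5 mM, ATP 0.1 mM, 0.1 M TEA pH 8.0, 5 mM MgCl2, 0.01% Tween20, 0.1% BSA; 45 min RT. ADP-Glo readout. qHTS titration up to 57 uM; curves fitted, compounds curve-classed.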
PKM2 activator: qHTS Assay for Activators of Human Muscle isoform 2 Pyruvate Kinase; AID 1631, 2009; 260,000 tested, 0.34% active; Pyruvate kinase PKM (Homo sapiens), P14618; purified PKM2, Kinase-Glo ATP luminescence, activation; response scale: 0% is enzyme alone, no compound; Potency, µM (titrated, usually from 57.5 µM), for the others: at the highest dose activation, usual class: activators; also: % is scaled to controls: 0 for no effect and ±100 for the full control effect; nearly all actives have a fitted effect of over 55% in size
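Kinase-Glo luminescence reports ATP generated from ADP (0.1 mM) and PEP (0.5 mM) by purified hPK-M2 after 1 h at room temperature, pH 7.2 imidazole buffer; intermediate enzyme activity allows detecting inhibitors and activators.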
ELG1 repair inh: qHTS screen for small molecules that inhibit ELG1-dependent DNA repair in human embryonic kidney (HEK293T) cells expressing luciferase-tagged ELG1; 330,000 tested, 2.3% active; HEK293T ELG1-luciferase reporter, luminescence, 16 h; DNA damage induced by 5-fluorouridine; Potency, µM (titrated, usually from 46.1 µM), inactives show top-dose activity change, negative = inhibition, most hits filed as inhibitors; also: % is scaled to controls: 0 for no effect and ±100 for the full control effect; nearly all actives have a fitted effect of over 55% in size
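Quantitative HTS, concentration-response format. 2,000 cells/well co-treated with 5-fluorouridine and compound, 16 hr in 5% CO2 at 37 °C; ONE-Glo luminescence read after 30 min.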
Tb PGK inh: qHTS Assay to Find Inhibitors of Phosphoglycerate Kinase; Phosphoglycerate kinase, glycosomal (Trypanosoma brucei brucei), P07378; PGK/GAPDH coupled, Kinase-Glo luminescence, 60 min; Potency, µM (titrated, usually from 57.5 µM), for inactives: top-dose activity change, negative = inhibition, most hits filed as inhibitors; 380,000 tested, 0.043% active; AID 602233, 2012; also: % is scaled to controls: 0 for no effect and ±100 for the full control effect; nearly all actives have a fitted effect of over 60% in size
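Luminescent ATP detection (Kinase-Glo Plus) follows a 60-minute room-temperature incubation, with wells lacking PGK as controls. Buffer: 100 mM TEA (pH 7.6), 5 mM MgCl2, 0.01% Tween-20. Coupling enzyme GAPDH (100 nM final) supplies unstable 1,3-BPG in-well.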
* hit, by the source's call; i = inactive; ? = inconclusive; . = no result given. Unless noted, calls follow the shape of the dose curve; as a rule, active = well fitted curve in the direction sought with a large enough effect; inconclusive = small, poorly fitted or top-dose-only effect, or another doubt; inactive = no such curve, though single readings can be large; an effect the other way counts as inactive or inconclusive. Potency is read from the fitted curve at half-maximal effect.

SMILES	Rango release inh	Rango complex inh	Tb PFK inh	PKM2 activator	ELG1 repair inh	Tb PGK inh
CC1(C)Cc2c(c(N3CCOCC3)nc3snc(N)c23)CO1	-24%	3%	0%	-5%	8%	-4%
Cc1nc2ccccn2c1C(=O)N=Nc1c(O)n(CCC(C)C)c2ccccc12	-18%	3%	2%	6%	9.2µM*	-10%
COc1cc(SC)ccc1C(=O)N1CCN(c2ccc(O)cc2)CC1	-14%	4%	-23%	23%	21µM*	-3%
COc1ccc(OC)c(N2C(=O)[C@@H]3C(c4ccccc4Cl)=NO[C@@H]3C2=O)c1	-19%	-1%	-12%	-4%	-8%	13µM*
O=C(Oc1c(CN2CCOCC2)cc(Cl)c2cccnc12)c1ccccc1Br	-7%	0%	0%	2%	8.2µM*	-9%
O=C(NCC1CCOCC1)C1CCC(=O)N(Cc2cccc(C(F)(F)F)c2)C1 (stereo not given)	7%	0%	-1%	.	?	i
COc1ccc2c(c1)c(CC(=O)OCC(N)=O)c(C)n2C(=O)c1ccc(Cl)cc1	13%	0%	1%	3%	-26%	6%
CN(C(=O)c1ccccc1C(=O)OCC(=O)Nc1ccc(S(N)(=O)=O)cc1)c1ccccc1	4%	0%	-6%	.	10%	-8%
O=C(C[n+]1ccccc1)N/N=C/c1cc(Br)cc(Br)c1O	?	?	3%	.	21µM*	0%
C=CCNC(=O)c1onc(CS(=O)(=O)c2cc(C)cc(C)c2)c1C(=O)NCC=C	1%	5%	0%	.	-14%	i
Cc1cc(C(=O)COC(=O)c2ccccc2O)c(C)n1CC1CCCO1 (stereo not given)	-16%	-2%	-2%	.	?	-30%
COc1ccccc1N(C)S(=O)(=O)c1ccc(C(=O)Nc2nc(C)cs2)cc1	5%	0%	3%	11%	13µM*	i
COc1ccccc1N(C)S(=O)(=O)c1ccc(C(=O)NC(C)(C)C)cc1	-9%	0%	4%	1%	?	-3%
CC(C)n1c(SCC(N)=O)nc2c1c(=O)[nH]c(=O)n2C	7%	-3%	-9%	15%	?	-1%
CC(C)(C)C1CCc2c(sc(NC(=O)CCC(=O)O)c2C(=O)Nc2ccccc2C(F)(F)F)C1 (stereo not given)	.	.	.	.	.	-15%
COCCN(C(=O)c1cccc(N2C(=O)CCC2=O)c1)c1nc(-c2ccc([N+](=O)[O-])cc2)cs1	-3%	0%	-1%	.	5.8µM*	-9%
COC(=O)c1ccc(C#CC(NP(=O)(c2ccccc2)c2ccccc2)c2ccccc2)cc1 (stereo not given)	.	.	.	-7%	.	.
CCOc1cccc(-c2c(C(=O)N/N=C(\C)c3cccs3)nnn2-c2nonc2N)c1	-25%	-1%	-3%	.	16µM*	-7%
CCNC(=S)N(CCc1ccccc1C)Cc1cc2cc(OC)c(OC)cc2[nH]c1=O	3%	-2%	-3%	15%	9.2µM*	-6%
O=C(CSc1nc2c([nH]c3ccccc32)c(=O)n1-c1ccccc1)Nc1ccc2c(c1)OCCO2	.	.	.	.	.	9%
CCOc1ccc(S(=O)(=O)N2CCC(C(=O)NC3CC3)CC2)cc1C	2%	3%	1%	-7%	0%	-2%
CCN1CCN(C(=O)NCc2ccccc2)CC1	-6%	-2%	-4%	-1%	0%	i
COc1ccc(CN(C)C(=O)C23CC4CC(CC(Cl)(C4)C2)C3)c(OC)c1OC	1%	-3%	-1%	2%	26µM*	1%
Cc1ccc(NS(=O)(=O)c2cccc(C(=O)NCC(c3ccco3)N3CCCCC3)c2)cc1 (stereo not given)	2%	?	4%	2%	-23%	i
Cc1ccc(Nc2nnc(-c3ccc(C)c(S(=O)(=O)NCc4nc5ccccc5[nH]4)c3)c3ccccc23)cc1	.	.	.	.	.	2%
SMILES	Rango release inh	Rango complex inh	Tb PFK inh	PKM2 activator	ELG1 repair inh	Tb PGK inh
O=C(COc1cccc2c1CCN(Cc1ccc(Cl)cc1)C2=O)N1CCOCC1	-5%	-3%	-1%	4%	12µM*	-9%
c1ccc(-c2nc(NCC3CCCO3)c3oc4ccccc4c3n2)cc1 (stereo not given)	11%	-1%	0%	0%	16µM*	0%
CCOC(=O)CSc1ccc(S(=O)(=O)N2CCCCC2)cc1[N+](=O)[O-]	4%	1%	-2%	1%	0%	-6%
O=C1C=C(c2ccccc2Oc2ccccc2)C[C@@H](c2ccc3c(c2)OCO3)C1	-9%	3%	6%	.	6.5µM*	-1%
CCC1CN(C(=O)N2CCC(C(=O)NCc3cccc(OC)c3OC)CC2)c2cc(C)ccc2O1 (stereo not given)	-1%	6%	-1%	.	15µM*	-1%
CCN(Cc1ccccc1)S(=O)(=O)c1cc(C(=O)NCC2CCCCC2)ccc1OC	19%	0%	-3%	1%	23µM*	3%
O=C(CCC(=O)Nc1ccc(Br)cc1)N/N=C/c1cc([N+](=O)[O-])ccc1O	-2%	-1%	-9%	-13%	9.2µM*	0%
COc1ccc(S(=O)(=O)N2CCC(C(=O)N[C@@H](C)C(=O)NCc3cccc(OC)c3)CC2)cc1	7%	-1%	1%	.	1%	2%
CCOC(=O)c1cnc2c(C)cc(Cl)cc2c1N1CCN(C)CC1	27%	-1%	2%	.	-8%	-10%
Cc1nc(N2CCN(c3ccccn3)CC2)c2c(C)c(C(=O)Nc3c(C)cc(Br)cc3C)sc2n1	-7%	-1%	1%	-3%	?	-10%
O=C(Nc1cccc(NC(=O)c2ccc(-c3ccc(Br)cc3)o2)c1)c1ccccc1	-7%	-1%	2%	-2%	18µM*	-3%
COc1ccc(CCn2c(SCC(=O)Nc3cc(C)on3)nc3ccccc3c2=O)cc1OC	-1%	-4%	1%	-10%	4%	-2%
Cc1cc2c(NC(=O)Nc3ccc(C(C)(C)C)cc3)cccc2nn1	-21%	-2%	-2%	?	15µM*	-2%
COc1ccc(N(Cc2cccs2)C(=O)c2ccco2)cc1	.	.	.	.	.	10%
CCOc1ccc(NC(=O)CN(C)C(=O)c2cn(-c3ccccc3)nc2-c2cccs2)cc1OCC	29%	0%	3%	.	21µM*	-9%
O=C(O)c1cccc(NS(=O)(=O)c2ccc(Cl)c(C(=O)Nc3cccc([N+](=O)[O-])c3)c2)c1	15%	-1%	.	.	.	-1%
